The structures appear in SMILES notation. Unmarked numbers belong to inactive results.

This assay deals with Toxoplasma gondii RH 2F1 tachyzoites (intracellular in HFF). The assay is described as follows: parasite survival relative to DMSO control; higher = less antiparasitic activity, active = 20 or less. The settings on record: 1 µM; 72 h. Summed up:
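Parasite survival was taken as the CPRG signal relative to DMSO-treated infected wells, given as a percentage. To obtain it, HFF cells (5 × 10^3 cells/well, 96-well plates) were infected for 3 h in D2 medium with 5 × 10^3 β-galactosidase-expressing Toxoplasma gondii RH-2F1 tachyzoites, then exposed to compound at 1 μM for 72 h at 37°C in 5% CO2. Absorbance at 570 nm was measured 30 min after CPRG was added to lysed cells, and 2 or more biological replicates were run.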
`CCCCOC(=O)Nc1cc2nc(C3CCCCC3)[nH]c2cc1N(CC)CC`: the parasite survival was 5.06% (active). For `O=S(=O)(Nc1ccccc1)c1ccc(NC(=S)Nc2ccccc2)cc1`, the parasite survival is 47.2%. With `COc1cc(C(C(=O)NC2CCCCC2)N(C(=O)Cc2c[nH]c3ccccc23)c2ccc(C(C)C)cc2)cc(OC)c1OC` (stereo not given) the figure was 46.5%.

Take `O=C(NCc1ccc2c3c(cccc13)C(=O)N2)c1cccs1`: the parasite survival is 75.5%. Turning to `O=C(Nc1ccc(F)cc1)c1nn(-c2ccccc2)c(=O)cc1Cl`, the parasite survival is 42.6%. In the case of `COc1ccc2sc3c(c2c1)NC(C)CNC3=O` (stereo not given), the parasite survival is 6.94% (active). As for `C[C@@H](NC(=O)c1ccccc1-c1ccccc1)B(O)O`, the parasite survival is 43.9%. On to `O=C(O)c1cc(-c2ccccc2)nc2ccccc12`, for which the parasite survival is 67.9%.

As to `CN1CCN(c2ccc3[nH]c(-c4ccc5[nH]c(-c6ccc(O)cc6)nc5c4)nc3c2)CC1`, the parasite survival is 35.3%. To `CN(C)CC(=O)Nc1ccc2[nH]c(=O)c3ccccc3c2c1` belongs 55.3%.

Consider `NC(=O)c1c(N)sc2c1CCCCC2`, for which the parasite survival is 48.8%. To `O=C(CP(=O)(O)O)NCCc1cccc(Oc2ccccc2)c1` belongs 40.8%; to `O=[N+]([O-])c1ccc2c(CCc3c[nH]c4ccccc34)c[nH]c2c1`, 43.3%. With `CCn1cc(C(=O)O)c(=O)c2cc(F)c(N3CCNC(C)C3)c(F)c21` (stereo not given) the figure was 76%. To `CN(Cc1ccc(C(C)(C)C)cc1)Cc1cccc2ccccc12` belongs 37.9%; to `COc1ccc(SC(=O)N[C@H](CCC(=O)O)C(=O)O)cc1`, 56.2%. As to `COc1cc(C2C3=C(CC(C)(C)CC3=O)Nc3ccccc3N2C(C)=O)ccc1OCc1ccccc1` (stereo not given), the parasite survival was 56.3%. `CCCCCOc1ccc(/C=C2\Oc3c(ccc(O)c3O)C2=O)c(O)c1`: the parasite survival is 48.2%. To `O=C(Nc1nnc(-c2ccc(Cl)cc2)o1)c1ccc(F)cc1` belongs 41.1%; to `NC[C@H]1O[C@H](O[C@H]2[C@H](O)[C@@H](O[C@H]3O[C@H](CO)[C@@H](O)[C@H](N)[C@H]3O)[C@H](N)C[C@@H]2N)[C@H](N)C[C@@H]1O`, 48.9%; to `COc1cc(NCc2ccc3nc(N)nc(N)c3c2C)cc(OC)c1OC`, 3.86% (active). Consider `CC[N+]1(C/C2=C/CCCCCC2)CCC(NC(=O)C2c3cc(Cl)ccc3Oc3ccc(Cl)cc32)CC1` (stereo not given), for which the parasite survival was 59.8%.

Consider `NC(=O)c1ccccc1NC(=O)c1ccc(C(=O)Nc2ccccc2C(N)=O)cc1`, for which the parasite survival was 39.5%.

With `COc1ccc(CNC(=O)C(NS(=O)(=O)c2ccc3nc(C)sc3c2)C(C)C)cc1` (stereo not given), the parasite survival was 56.4%. Consider `O=C(O)C(Cc1c[nH]c2ccccc12)N1C(=O)c2ccccc2C1=O` (stereo not given), for which the parasite survival was 46.6%. With `Nc1nc2c(ncn2COC(CO)CO)c(=O)[nH]1` the figure was 80%. Regarding `Nc1nnnn1CCOc1c2[nH]c3ccc(Cl)cc3c2cc2c1[nH]c1ccc(Cl)cc12`, the parasite survival is 28.5%.

In the case of `C[C@@H](c1nc(-c2ccc(C#N)cc2)cs1)[C@](O)(Cn1cncn1)c1ccc(F)cc1F`, the parasite survival was 62.9%. Consider `O=C(NCc1ncc(C(F)(F)F)cc1Cl)c1c(Cl)cccc1Cl`, for which the parasite survival was 45.4%. Consider `O=C(NC12CC3CC(CC(C3)C1)C2)c1cc2ccccc2[nH]1`, for which the parasite survival is 14.7% (active). To `[N-]=[N+]=N[C@H]1C[C@H](n2ccc(=O)[nH]c2=O)O[C@@H]1CO` belongs 73.1%; to `CN1c2ccc(Cl)cc2N(c2ccccc2)C(=O)c2cn(Cc3ccc(CN4CCOCC4)cc3)nc21`, 44%. Turning to `N[C@H](CCC(=O)N[C@@H](Cc1c[nH]c2ccccc12)C(=O)O)C(=O)O`, the parasite survival was 84.2%. Turning to `CCCC(=O)OCCc1ccccc1`, the parasite survival was 57%.

On to `OB1OCc2cc(Cl)ccc21`, for which the parasite survival is 57.2%. For the compound `CCCCSc1nc(N)c2[nH]c(=O)c(=O)n(Cc3ccccc3)c2n1`, the parasite survival is 26.1%. On to `OC1O[C@H](CSc2ccc(F)cc2)[C@@H](O)[C@H]1O` (stereo not given in full), for which the parasite survival was 49.9%. To `C/C(=N\NC(=O)C1CC1c1ccccc1)c1ccc(NC(=O)c2ccco2)cc1` (stereo not given) belongs 47.3%. To `Cc1ccc(S(=O)(=O)Nc2cccc3cccnc23)cc1` belongs 4.22% (active); to `Nc1cc(N)c2nc(-c3ccccc3)c(Nc3ccc(F)cc3)nc2c1`, 7.94% (active).

The values above are taken from the supplement of paper PMC10941209.
